High-throughput results from PubChem BioAssay.
DT40 TDP1 no CPT = qHTS for Inhibitors of human tyrosyl-DNA phosphodiesterase 1 (TDP1): qHTS in cells in absence of CPT | Potency, µM (series often up to 46.2 µM), for the others: at the top dose activity change, negative = growth inhibition, actives largely listed as inhibitors | DT40 Tdp1-/- hTDP1 cells, no CPT, ATP luminescence, 48 h | 420,000 compounds, 15% hits; note: % is set by controls: 0 for no effect and ±100 for the full control effect; nearly all actives have a fitted effect of over 55% in size
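A cellular qHTS used chicken DT40 cells lacking endogenous Tdp1 but carrying stably transfected human TDP1. Compounds were applied without camptothecin, and cell growth kinetics were judged by ATP-dependent luminescence after ≥48 hr.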
HepG2 tox = qHTS for Inhibitors of TGF-b: Cytotox Counterscreen. Potency, µM (titrated, usually from 46.1 µM), for inactives: top-dose activity change, negative = cytotoxicity, actives largely listed as cytotoxic. HepG2 CAGA-GFP viability, ATP luminescence, 18 h. 410,000 compounds, 0.76% hits
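CellTiter-Glo luminescence gave cytotoxicity after 18 hours at 37 degrees C. The cells were HepG2 CAGA-GFP in 1% FBS DMEM, stimulated with 500 pg/mL TGF-beta after compound addition. %Activity was normalised to no-cell wells (complete cell-killing) and DMSO (no toxicity), and curves were fitted and classified.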
S2 tox = Viability Counterscreen for Primary qHTS for Inhibitors of ATXN expression; S2 cells (HEK-293 line with an ATXN2-luciferase reporter) viability, CellTiter-Fluor protease fluorescence, 24 h; Potency, µM (doses to about 56.7 µM), actives largely listed as cytotoxic; 400,000 compounds, 0.49% hits; AID 651635, 2014; note: nearly all actives have a fitted effect of over 40% in size
TGFb inhibitor = qHTS for Inhibitors of TGF-b. HepG2 CAGA-GFP TGF-b/SMAD3 reporter, GFP fluorescence, 18 h; TGF-beta stimulated, 500 pg/mL final. Potency, µM (highest dose often 46.1 µM), without a hit: at the top dose activity, negative = inhibition, most hits filed as inhibitors. 410,000 compounds, 1.2% hits; note: % is set by controls: 0 for no effect and ±100 for the full control effect; nearly all actives have a fitted effect of over 65% in size
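GFP signal (ex488/em500-530) from TGF-beta-stimulated HEPG2 CAGA-GFP cells, 500 pg/mL final, 18 h at 37 degrees C in DMEM plus 1% FBS, normalized to unstimulated and DMSO-stimulated controls.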
ATXN2 expr inh = Primary qHTS for Inhibitors of ATXN expression | Potency, µM (series often up to 57 µM), inactives show at the top dose activity change, negative = inhibition, actives largely listed as inhibitors | 360,000 compounds, 0.72% hits | HEK-293 ATXN2-luciferase reporter, luminescence, 24 h; note: % is set by controls: 0 for no effect and ±100 for the full control effect; nearly all actives have a fitted effect of over 55% in size
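ATXN2-luciferase reporter cells (luciferase flanked by upstream and downstream ATXN2 gene portions) were treated 24 h at 37 °C with compounds at up to 57 uM. SteadyGlo luminescence gave expression; GF-AFC fluorescence gave viability.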
TDP1 cell CPT = qHTS for Inhibitors of human tyrosyl-DNA phosphodiesterase 1 (TDP1): qHTS in cells in presence of CPT; 420,000 compounds, 12% hits; Potency, µM (series often up to 46.2 µM), inactives show at the highest dose activity change, negative = growth inhibition, usual class: inhibitors; chicken DT40 Tdp1-/-;hTDP1 cells + 20 nM CPT, ATP luminescence, 48 h; note: % is set by controls: 0 for no effect and ±100 for the full control effect; nearly all actives have a fitted effect of over 55% in size
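Chicken DT40 Tdp1-/- cells complemented with human TDP1, 400 cells/well, exposed to compounds plus 20 nM camptothecin for at least 48 h at 37 C; viability read as ATP content by CellTiter-Glo luminescence.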
The depositor's hits bear a star; i = inactive; ? = inconclusive; · = no result shown. The list is not random: actives were taken first. Their share in the collection is about 17%. Calls come from the whole dose curve; as a rule, active = well fitted curve in the direction sought with a large enough effect; inconclusive = small, poorly fitted or top-dose-only effect, or another doubt; inactive = no such curve, though single readings can be large; an effect the other way counts as inactive or inconclusive. Potency is the fitted concentration of half-maximal effect.

SMILES | DT40 TDP1 no CPT | HepG2 tox | S2 tox | TGFb inhibitor | ATXN2 expr inh | TDP1 cell CPT
O=C(NNc1ncc(C(F)(F)F)cc1Cl)c1ccc(Cl)c(Cl)c1 | -1.8% | -6.2% | i | -14.4% | 0.8% | -2.1%
CC(C)(C)c1ccc(-c2nc(SCCCOc3ccccc3)n3[nH]c(=O)cc3n2)cc1 | ? | -73.6% | · | · | · | ?
Cc1ccc(NC(=O)c2cc(S(=O)(=O)N3CCc4ccccc43)cn2C)c(Cl)c1 | 11.6µM* | -7.0% | · | ? | · | ?
COc1cccc(/C=N/NC(=O)c2c(-c3ccccc3)noc2C)c1OC | -2.9% | -26.9% | i | ? | 1.1% | -10.1%
COc1ccc(C(=O)CSC#N)cc1OC | 2.91µM* | -41.8% | i | ? | -0.4% | 3.26µM*
CSc1sc(-c2nnc(SCC(=O)Nc3ccc(Cl)cc3)n2C)c2c1C=CCC2 | -21.9% | -26.4% | i | 0.0% | ? | -21.8%
Cc1ccc(NC(=O)COCC(=O)Nc2ccc(F)cc2)cc1 | 20.6µM* | -1.4% | i | -4.4% | -3.9% | 18.4µM*
CN(CCc1ccccc1)C(=O)c1ccc(NC(=O)Cc2ccc(NC(=O)C3CCN(C(=O)C4CCCC4)CC3)cc2)cc1 | 23.1µM* | -17.4% | ? | 1.5% | -12.2% | 16.4µM*
CCOc1ccc(NS(=O)(=O)c2cc3c(cc2C)N(C)CCO3)cc1 | 20.6µM* | -30.9% | i | -9.2% | -10.1% | 20.6µM*
O=c1oc2ccccc2nc1/C=C(O)/C=C\c1ccccc1 | 23.1µM* | -1.5% | i | -3.5% | 7.5% | 14.6µM*
Cc1cc2cc(CN(Cc3nnnn3C3CCCCC3)CC3CCCO3)c(=O)[nH]c2cc1C (stereo unspecified) | ? | -10.0% | ? | -26.1% | -23.7% | ?
CC(=O)Nc1ccccc1-c1nc2ccccc2n(Cc2cccc(Br)c2)c1=O | ? | -5.3% | · | · | · | -3.8%
O=C1c2ccccc2C(=O)N1Cc1ccc2c(c1)OCO2 | 11.6% | -27.9% | i | -3.6% | -10.2% | 12.6%
N#Cc1cccc(C(=O)OCC(=O)c2ccc3c(c2)NC(=O)CO3)c1 | 0.7% | -0.4% | i | 9.6% | -0.4% | -5.5%
COc1ccc(OC)c(CNC(=O)c2cc3ccc4cccnc4c3[nH]2)c1 | 25.9µM* | -46.5% | · | ? | · | ?
O=C1C[C@@H](c2ccc(O[C@@H]3O[C@H](CO)[C@@H](O)[C@H](O)[C@H]3O)cc2)Oc2cc(O)ccc21 | 1.5% | 0.9% | i | 2.3% | 19.2% | -23.0%
OCCN1CCN(Cc2cc(Cl)c3cccnc3c2O)CC1 | ? | -26.2% | i | ? | 22.4µM* | ?
COc1ccc(CC(=O)Nc2cc(S(=O)(=O)N3CCCCC3)ccc2C)cc1 | 20.6µM* | 5.4% | i | 3.1% | -6.8% | ?
O=C(NC1CC1)C1Nc2ccc(OC(F)(F)F)cc2C2C=CCC12 (stereo unspecified) | 13µM* | -18.3% | i | -9.9% | 8.5% | ?
CC(Sc1nc(NCc2ccccc2)nc(N2CCOCC2)n1)C(=O)Nc1ccccc1 (stereo unspecified) | 20.6µM* | -37.5% | i | 0.3% | -15.6% | ?
Cc1ccc(-c2nc(NCc3ccco3)c3ccccc3n2)cc1 | ? | -49.1% | i | ? | · | ?
